Results reported in PubChem BioAssay (NCATS).
“And” between values parts separate entries of the source, which are not always exact repeats. Equal entries are not always repeated. Inconclusive results are not listed. The source made the active and inactive calls. Unless noted, calls follow the shape of the dose curve; as a rule, active = well fitted curve in the direction sought with a large enough effect; inconclusive = small, poorly fitted or top-dose-only effect, or another doubt; inactive = no such curve, though single readings can be large; an effect the other way counts as inactive or inconclusive.

Tests used:
[1] = Cell Viability - N2a (AID 540); settings: N2a mouse neuroblastoma cell viability; at 92.2 µM (top of the series);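 also: cells exposed to compound for 40 h at 37 °C; plate controls were DMSO alone for no effect and tamoxifen control for full effect; nearly all actives have a fitted effect of over 45% in size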
In short: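 Luminescent ATP signal (CellTiter-Glo, 20 min at room temperature) served as the viability read-out after N2a cells were treated with compounds for 40 hours at 37 °C. Concentration-response data were fitted to the Hill equation for AC50.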

[2] = Cell Viability - HUV-EC-C (AID 542); also: % is scaled to controls: 0 for no effect and ±100 for the full control effect; nearly all actives have a fitted effect of over 35% in size
In short: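 qHTS cytotoxicity: HUV-EC-C, 1000 cells/well, 5 hr settle, compound 40 hr 37 °C, CellTiter-Glo, luminescence. AC50 via Hill equation.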

[3] = Cell Viability - H-4-II-E (AID 543); also: % is scaled to controls: 0 for no effect and ±100 for the full control effect; nearly all actives have a fitted effect of over 35% in size
In short: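 Luminescent ATP signal (CellTiter-Glo) served as the viability read-out, with cytotoxicity seen as a concentration-dependent ATP drop. Cells were treated for 40 hours in complete medium. AC50 values derive from Hill-equation modelling.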

[4] = Cell Viability - SH-SY5Y (AID 544);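 also: 0% = DMSO alone and -100% = 100 µM tamoxifen; nearly all actives have a fitted effect of over 55% in size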
In short: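 Luminescent ATP read-out (CellTiter-Glo) measures loss of viable SH-SY5Y neuroblastoma cells after 40 hr compound exposure at 37 °C. AC50 values derive from standard Hill modelling of qHTS concentration-response data.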

[5] = Cell Viability - Renal Proximal Tubule (AID 545);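 also: 0% = DMSO only and -100% = 100 µM tamoxifen; nearly all actives have a fitted effect of over 40% in size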
In short: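 Primary rat renal proximal tubule cells (1000/well) were treated with compounds for 40 hr at 37 °C in complete medium. Intracellular ATP was measured by CellTiter-Glo luminescence, and AC50 values came from Hill-equation fits of concentration-response data.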

[6] = Cell Viability - Mesenchymal (AID 546);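 also: cells exposed to compound for 40 hours before reading; 0% = DMSO only and -100% = 100 µM tamoxifen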
In short: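 AC50 values reflect the drop in intracellular ATP in a human kidney mesenchymal line derived from normal glomeruli. Treatment lasts 40 hr at 37 °C in complete medium, and the signal comes from CellTiter-Glo luminescence.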

[7] = Cellular Toxicity (caspase-3) HepG2 (AID 654);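 also: cells exposed to compound for 16 hours before reading; 0% = DMSO alone and 100% = caspase signal from 100 µM tamoxifen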
In short: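 Cells plated 5 hr at 37 °C, compound added, incubated 16 hr at 37 °C. Caspase-Glo 3/7 reagent followed, 20 min at room temperature, then luminescence read. Activation scored as signal increase; AC50 from Hill fit.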

[8] = Cellular Toxicity (caspase-3) Jurkat (AID 655);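 also: cells exposed to compound for 16 h at 37 °C before reading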
In short: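 Jurkat cells (5000/well) in complete medium were treated with compounds for 16 hr at 37 °C, then Caspase-Glo 3/7 luminescence was read after 20 min at room temperature. Data normalized to DMSO (basal) and 100 uM tamoxifen (100%); AC50 from Hill fit.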

[9] = Cellular Toxicity (caspase-3) HUV-EC-C (AID 656);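 also: 0% = DMSO basal and 100% = 100 µM tamoxifen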
In short: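 HUV-EC-C endothelial cells, 1000/well, were pre-incubated 5 hr at 37°C, then exposed to compounds for 16 hr at 37°C. Caspase-Glo 3/7 luminescence was read after 20 min at room temperature. AC50 came from Hill fits, normalized to DMSO and 100 uM tamoxifen.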

[10] = Cellular Toxicity (caspase-3) SHSY5Y (AID 657)
In short: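 SH-SY5Y human neuroblastoma cells (1500/well) were treated with compounds for 16 h at 37 °C, then Caspase-Glo 3/7 luminescence was read after 1 h at room temperature. Data normalized to DMSO and 10 uM staurosporine; AC50 from Hill fits.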

[11] = Cellular Toxicity (caspase-3) BJ (AID 658);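 also: 0% = DMSO basal and 100% = 10 µM staurosporine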
In short: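 Readout: Caspase-Glo 3/7 luminescence increase in BJ cells after 16 hr treatment at 37 °C. Staurosporine and tamoxifen served as positive controls; AC50 values came from Hill modelling of data normalized to DMSO and 10 uM staurosporine.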

[12] = Cellular Toxicity (caspase-3) MRC-5 (AID 659);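 also: 0% = DMSO basal and 100% = 10 µM staurosporine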
In short: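 Concentration-dependent caspase 3/7 activation is measured in human normal lung fibroblasts (MRC-5) following 16-hour treatment. AC50 values come from standard Hill-equation modeling of luminescence normalized to DMSO and 10 uM staurosporine.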

[13] = Cellular Toxicity (caspase-3) Mesangial (AID 660);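 also: combined caspase 3 and 7 activity read by Caspase-Glo luminescence; cells exposed to compound for 16 h before the caspase read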
In short: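 Mesangial cells, 1000/well, 5 h settle at 37 °C; compound 16 h, 37 °C; Caspase-Glo 3/7 reagent 20 min RT; luminescence. Norm.: DMSO = 0%, tamoxifen 100 uM = 100%. AC50, Hill fit.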

[14] = Cellular Toxicity (caspase-3) SK-N-SH (AID 661);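 also: 0% = DMSO basal and 100% = 10 µM staurosporine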
In short: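 Human neuroblastoma SK-N-SH, 1500 cells/well, 5 hr pre-incubation, then compound 16 hr, 37 °C. Caspase-Glo 3/7 reagent, 1 hr RT, luminescence. Norm. to DMSO/10 uM staurosporine; Hill-fit AC50.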

[15] = Cellular Toxicity (caspase-3) H-4-II-E (AID 663);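 also: cells exposed to compound for 16 hr before readout; 0% = DMSO basal and 100% = 100 µM tamoxifen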
In short: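 Apoptosis induction is scored as increased luminescence from caspase 3/7 substrate cleavage in rat hepatoma H-4-II-E cells exposed to compound for 16 hr. Activity is scaled between DMSO and 100 uM tamoxifen.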

[16] = target: Vitamin D3 receptor (Homo sapiens) (UniProt P11473); experiment: qHTS assay for small molecule antagonists of vitamin D receptor signaling (AID 588541; calls by dose curve;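 also: receptor activated by calcitriol during compound treatment; % is scaled to controls: 0 for no effect and ±100 for the full control effect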)
Sequence of Vitamin D3 receptor (Homo sapiens) (P11473 whole entry, looked up): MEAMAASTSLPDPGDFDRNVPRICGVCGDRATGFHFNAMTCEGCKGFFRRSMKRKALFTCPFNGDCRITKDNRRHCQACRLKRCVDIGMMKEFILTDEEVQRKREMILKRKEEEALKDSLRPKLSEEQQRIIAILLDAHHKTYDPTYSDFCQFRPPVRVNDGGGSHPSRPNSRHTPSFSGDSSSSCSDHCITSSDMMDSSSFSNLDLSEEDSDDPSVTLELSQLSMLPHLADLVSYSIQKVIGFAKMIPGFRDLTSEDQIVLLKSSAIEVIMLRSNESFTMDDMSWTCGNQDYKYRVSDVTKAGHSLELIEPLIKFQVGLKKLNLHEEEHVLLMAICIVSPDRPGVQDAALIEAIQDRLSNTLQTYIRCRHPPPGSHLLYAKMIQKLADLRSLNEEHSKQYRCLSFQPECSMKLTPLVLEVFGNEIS
In short: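 Antagonist-mode beta-lactamase reporter assay: HEK293T VDR-UAS-bla cells were exposed to titrated compound alongside 1-alpha,25-dihydroxyvitamin D3 at 3 nM final for 16 h. Values were normalized to the 50 nM agonist control and DMSO basal, with IC50 and efficacy from Hill equation fits.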

[17] = target: Thyroid hormone receptor beta (Homo sapiens) (UniProt P10828); experiment: qHTS assay for small molecule antagonists of thyroid hormone receptor beta signaling (AID 588547; active = well fitted inhibition curve with a large enough effect in the signal ratio, with a control signal flat, not every such curve was filed as active; the % refers to the signal ratio;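 also: cells stimulated with 0.4 nM T3 agonist during compound exposure; % is scaled to controls: 0 for no effect and ±100 for the full control effect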); settings: TR-UAS-bla HEK293, beta-lactamase ratio, antagonist mode, 18 h
Sequence of Thyroid hormone receptor beta (Homo sapiens) (P10828 whole entry, looked up): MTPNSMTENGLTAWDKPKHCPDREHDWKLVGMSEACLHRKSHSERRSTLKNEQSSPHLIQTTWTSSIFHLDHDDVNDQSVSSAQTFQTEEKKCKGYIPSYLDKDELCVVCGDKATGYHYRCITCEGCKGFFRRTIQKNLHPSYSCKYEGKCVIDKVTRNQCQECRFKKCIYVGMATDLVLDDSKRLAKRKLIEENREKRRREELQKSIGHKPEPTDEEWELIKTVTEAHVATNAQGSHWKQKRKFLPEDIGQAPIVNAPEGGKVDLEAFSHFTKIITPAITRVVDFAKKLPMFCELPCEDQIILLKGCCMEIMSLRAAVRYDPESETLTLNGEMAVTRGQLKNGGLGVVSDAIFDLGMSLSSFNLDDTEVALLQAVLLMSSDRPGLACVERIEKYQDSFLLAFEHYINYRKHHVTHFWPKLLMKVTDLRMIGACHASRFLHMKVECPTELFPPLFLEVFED
In short: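 Inhibition of T3-driven (0.4nM final) beta-lactamase reporter activity was measured over 0.59 nM to 92 uM compound after 18 h at 37 C. The cells were GripTite HEK293 TR-UAS-bla in charcoal/dextran-stripped serum, with CCF4 ratio read-out and IC50 from Hill fits.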

[18] = target: Voltage-gated inwardly rectifying potassium channel KCNH2 (Homo sapiens) (UniProt Q12809); experiment: qHTS Assay for Small Molecule Inhibitors of the Human hERG Channel Activity (AID 588834);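 also: top concentration of the series differs between compounds; % is scaled to controls: 0 for no effect and ±100 for the full control effect; lower thallium flux fluorescence means stronger hERG block; nearly all actives have a fitted effect of over 50% in size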
Sequence of Voltage-gated inwardly rectifying potassium channel KCNH2 (Homo sapiens) (Q12809 whole entry, looked up): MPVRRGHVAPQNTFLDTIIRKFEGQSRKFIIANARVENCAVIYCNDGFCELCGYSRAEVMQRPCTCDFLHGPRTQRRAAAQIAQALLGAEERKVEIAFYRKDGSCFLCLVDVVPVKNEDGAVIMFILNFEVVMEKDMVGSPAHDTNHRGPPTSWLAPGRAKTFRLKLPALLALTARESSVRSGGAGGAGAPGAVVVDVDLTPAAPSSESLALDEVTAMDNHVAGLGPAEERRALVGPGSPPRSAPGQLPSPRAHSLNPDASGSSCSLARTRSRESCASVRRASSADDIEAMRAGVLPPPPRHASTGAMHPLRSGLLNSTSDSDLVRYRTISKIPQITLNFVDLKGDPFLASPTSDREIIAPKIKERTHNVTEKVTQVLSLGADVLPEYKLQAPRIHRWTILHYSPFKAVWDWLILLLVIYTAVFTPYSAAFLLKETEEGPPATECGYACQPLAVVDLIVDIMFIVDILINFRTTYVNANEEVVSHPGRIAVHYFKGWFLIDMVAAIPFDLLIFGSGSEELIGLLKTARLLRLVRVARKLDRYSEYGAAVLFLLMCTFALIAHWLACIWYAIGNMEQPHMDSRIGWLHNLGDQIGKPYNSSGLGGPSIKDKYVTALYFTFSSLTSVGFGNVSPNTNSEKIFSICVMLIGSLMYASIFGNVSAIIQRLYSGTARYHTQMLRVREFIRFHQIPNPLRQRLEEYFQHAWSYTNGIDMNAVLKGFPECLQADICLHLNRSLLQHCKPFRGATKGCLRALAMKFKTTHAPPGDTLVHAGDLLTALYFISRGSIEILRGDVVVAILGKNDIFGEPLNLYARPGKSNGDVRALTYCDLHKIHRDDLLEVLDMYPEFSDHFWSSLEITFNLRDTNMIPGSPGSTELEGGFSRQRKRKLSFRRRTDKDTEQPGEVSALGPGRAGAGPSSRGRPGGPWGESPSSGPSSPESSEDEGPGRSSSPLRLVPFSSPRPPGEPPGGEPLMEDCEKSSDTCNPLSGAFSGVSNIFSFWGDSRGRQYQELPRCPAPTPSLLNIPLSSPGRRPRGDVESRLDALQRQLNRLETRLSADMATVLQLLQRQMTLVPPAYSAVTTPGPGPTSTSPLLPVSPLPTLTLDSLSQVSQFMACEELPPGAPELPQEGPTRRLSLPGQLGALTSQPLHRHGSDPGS
In short: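 U2OS cells transduced with hERG via BacMam (MOI ~100), plated 2000/well, loaded with FluxOR thallium dye, compound ~10 min, then stimulation buffer; fluorescence decrease read kinetically; AC50 from Hill fits.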

[19] = qHTS assay for small molecule agonists of the antioxidant response element (ARE) signaling pathway (AID 651741; active = well fitted activation curve with a large enough effect in the signal ratio; the % refers to the signal ratio; also: % of control where 0% means no effect)
In short: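 Quantitative HTS in HepG2 cells stably expressing an ARE-beta-lactamase reporter; 16 h compound exposure at 37 C, followed by 2 h room-temperature incubation with LiveBLAzer B/G FRET substrate and fluorescence measurement.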

[20] = target: Nuclear receptor ROR-gamma (Homo sapiens) (UniProt P51449); experiment: qHTS assay for small molecule antagonists of the retinoid-related orphan receptor gamma (ROR-gamma) signaling pathway (AID 651802);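 also: CHO cells with doxycycline-induced ROR-gamma expression; luciferase reporter luminescence driven by ROR response element; % is scaled to controls: 0 for no effect and ±100 for the full control effect; nearly all actives have a fitted effect of over 60% in size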
Sequence of Nuclear receptor ROR-gamma (Homo sapiens) (P51449 whole entry, looked up): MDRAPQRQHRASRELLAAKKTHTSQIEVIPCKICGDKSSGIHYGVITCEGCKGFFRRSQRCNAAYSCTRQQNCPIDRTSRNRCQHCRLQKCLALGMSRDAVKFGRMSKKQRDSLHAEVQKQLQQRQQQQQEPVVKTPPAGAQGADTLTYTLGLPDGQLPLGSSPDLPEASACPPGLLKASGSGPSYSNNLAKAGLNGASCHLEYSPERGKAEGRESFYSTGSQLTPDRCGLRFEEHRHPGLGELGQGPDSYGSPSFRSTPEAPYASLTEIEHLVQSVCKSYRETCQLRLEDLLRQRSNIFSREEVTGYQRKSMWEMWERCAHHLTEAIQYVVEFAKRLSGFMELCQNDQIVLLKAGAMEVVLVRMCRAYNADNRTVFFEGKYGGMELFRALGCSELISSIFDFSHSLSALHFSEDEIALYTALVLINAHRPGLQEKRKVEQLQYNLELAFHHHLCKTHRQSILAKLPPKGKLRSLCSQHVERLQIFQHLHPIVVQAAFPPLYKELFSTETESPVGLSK
In short: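 CHO, TET-inducible ROR + RORE-LUC reporter, 1536-well qHTS. Compound pinned, doxycycline added, 16hr 37C/5% CO2. ONE-Glo, 30 min RT, luminescence; signal drop scored as antagonism.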

O=Cc1ccccc1
inactive: activity change, negative = cytotoxicity [1] 6.11% | outcome [2] | outcome [3] | outcome [4] | outcome [5] | outcome [6] | outcome [7] | outcome [8] | outcome [9] | outcome [10] | outcome [11] | outcome [12] | outcome [13] | outcome [14] | outcome [15] | outcome [16] | activity change % (negative = inhibition) [17] 12% | Potency [18] | Potency [19] | Potency [20]

CCOc1cc(C=O)ccc1O
inactive: activity change, negative = cytotoxicity [1] -1.75% | outcome [2] | outcome [3] | outcome [4] | outcome [5] | outcome [6] | outcome [7] | outcome [8] | outcome [9] | outcome [10] | outcome [11] | outcome [12] | outcome [13] | outcome [14] | outcome [15] | outcome [16] | activity change % (negative = inhibition) [17] 6.05% and -14.6% | Potency [18] | Potency [19] | Potency [20]

COC(=O)c1ccccc1C(=O)OC
inactive: activity change, negative = cytotoxicity [1] 4.28% | outcome [2] | outcome [3] | outcome [4] | outcome [5] | outcome [6] | outcome [7] | outcome [8] | outcome [9] | outcome [10] | outcome [11] | outcome [12] | outcome [13] | outcome [14] | outcome [15] | outcome [16] | activity change % (negative = inhibition) [17] 0.995% and 14.6% | Potency [18] | Potency [19] | Potency [20]
